For 53 molecules, activation results are on record in PubChem BioAssay AID493131 (Broad Institute, 2011).

In all, about 340,000 compounds went through this assay and about 3,300 (0.97%) were called active. The sample holds actives, similar compounds and a random draw of the others, so the mix is not that of the screen. A number with no mark means an inactive call.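 Rule for the calls: active = mean activation above about 17%, with every replicate also reaching it (limit read from the data, passing the limit was not always enough); inconclusive = only one of the two conditions met; inactive = the rest.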

The target of the test is Protein FosB (Mus musculus) (UniProt P13346). Put plainly: enhancers of mouse delta FosB DNA binding – biochemical, fluorescence polarization, TAMRA-CDK5 oligo, single point, primary screen (AID 493131).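 Note: fluorescence polarization rise as delta FosB binds a TAMRA Cdk5 AP-1 oligo.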 To be noted: purified delta FosB, at 25 µM, active compounds read high, percent of positive-control signal above neutral wells. A general note: In fluorescence polarisation assays a small probe gives low polarisation when free and higher when bound to something large.
Protein FosB (Mus musculus), sequence (P13346 whole entry, looked up): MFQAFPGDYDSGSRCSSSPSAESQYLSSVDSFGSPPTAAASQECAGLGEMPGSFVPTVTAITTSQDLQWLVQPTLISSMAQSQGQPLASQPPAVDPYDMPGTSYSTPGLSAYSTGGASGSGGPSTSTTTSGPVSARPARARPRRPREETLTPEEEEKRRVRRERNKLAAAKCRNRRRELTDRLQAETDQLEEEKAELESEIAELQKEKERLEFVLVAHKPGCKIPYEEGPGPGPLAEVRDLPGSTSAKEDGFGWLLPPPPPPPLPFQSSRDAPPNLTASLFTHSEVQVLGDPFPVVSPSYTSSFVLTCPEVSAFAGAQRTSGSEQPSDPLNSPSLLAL
Take `COc1ccc(OCC(O)CN(C)C(=O)C(C)Oc2ccccc2)cc1` (stereo not drawn): the activation is 4.24%.

As for `O=c1c2ccccc2oc2nc(C3CCCCC3)n(Cc3ccco3)c(=O)c12`, the activation was 34% (active).

`COc1ccc(/C=C/C(=O)OCC(=O)N2CCN(S(=O)(=O)c3ccc(C)cc3C)CC2)cc1OC`: the activation was 19.8% (active).

On to `COc1cccc2c1C(=O)c1c(O)c3c(c(O)c1C2=O)CC(O)(C(C)=NNC(=O)c1ccc(Cl)c(Cl)c1)CC3OC1CC(N)C(O)C(C)O1` (stereo not drawn), for which the activation is -409%.

For the molecule `CC12CN(Cc3ccccc3)CC(C)(CN(Cc3ccccc3)C1)C2=NO`, the activation was -1.53%.

As for `CN(CC(=O)Nc1ccc(Cl)cc1)C(=O)c1ccc(COc2ccccc2)cc1`, the activation was -1.5%.

On to `O=C(NCc1ccc2c(c1)OCO2)c1cc([N+](=O)[O-])ccc1N1CCOCC1`, for which the activation was 5.71%.

As for `OCCNc1nc(Nc2ccc(Cl)c(Cl)c2)nc2ccccc12`, the activation was 47% (active).

As for `O=C(COC(=O)c1ccc(S(=O)(=O)N2CCc3ccccc3C2)cc1)NC(=O)NCc1ccco1`, the activation is 61.2% (active).

For `COc1ccc(OC)c(NC(=O)C2CCCN2S(=O)(=O)c2cccc3nsnc23)c1` (stereo not drawn), the activation was -12.4%.

Take `CCn1nc(C)c(/C=N/NC(=O)Cc2ccc(Cl)cc2)c1C`: the activation was -5.48%.

With `CC(Oc1cccc(NC(=O)c2cccs2)c1)C(=O)c1ccccc1` (stereo not drawn), the activation is -3.07%.

In the case of `Cc1ccc(C)c(N2CCN(S(=O)(=O)c3ccc4c(c3)oc(=O)n4C)CC2)c1`, the activation is -5.87%.

Take `COC(=O)c1ccc(CNC(=O)c2ccc3oc(C(C)C)nc3c2)cc1`: the activation was -7.42%.

As to `Cc1ccccc1NC(=O)CCOc1ccccc1`, the activation is -7.98%.

With `O=C(CS(=O)(=O)c1ccccc1)Nc1ccc(S(=O)(=O)Nc2ccccn2)cc1`, the activation was 1.81%.

For the molecule `Cc1ccc(NC(=O)COC(=O)CCc2nc3ccccc3n2-c2ccccc2)c(C)c1`, the activation was -3.49%.

Take `O=C(O)C1C2C=CC(O2)C1C(=O)Nc1ccccn1` (stereo not drawn): the activation is 2.08%.

As to `COc1cccc(CNC(=O)c2cccnc2Sc2ccc(Cl)cc2)c1`, the activation is -12%.

Turning to `COc1cccc(CNC(=O)c2nnn(CC(=O)Nc3cc(C)ccc3C)c2N)c1`, the activation was 52.8% (active).

For the molecule `Cn1c(=O)oc2cc(S(=O)(=O)N3CCC(C(=O)Nc4ccc(OC(F)(F)F)cc4)CC3)ccc21`, the activation was 32.2% (active).

In the case of `COc1ccc(OCCCC(=O)Nc2nnc(C3CCCO3)s2)cc1` (stereo not drawn), the activation is -9.89%.

As for `Cc1cccc2c1-c1sc(C(=O)NCCCN3CCc4ccccc4C3)cc1CO2`, the activation is 22.8% (active).

On to `O=C(N/N=C/c1ccco1)c1csc2c1CCCC2`, for which the activation was 2.38%.

Turning to `O=C(NC1CCCC1)C(c1ccc(Cl)cc1)N(C(=O)c1csnn1)C1CC1` (stereo not drawn), the activation was -6.23%.

On to `Cc1ccc2nc(NC(=O)C3CCN(S(=O)(=O)c4ccc5c(c4)oc(=O)n5C)CC3)sc2c1`, for which the activation is 28.8% (active).

As for `COCCOC(=O)C1=C(C)Nc2nc(C)nn2C1c1ccccc1` (stereo not drawn), the activation was -7.61%.

`CCCCOc1ccc(CON(C(C)=O)C(C)=O)cc1Cl`: the activation was -3.14%.

Regarding `C#CCOCCOCCOCCNc1nc(N2CCN(C(=O)[C@H](CCCCN)n3cc([C@@H](N)C(C)CC)nn3)CC2)nc(N2CCN(C(=O)[C@H](Cc3ccc(O)cc3)n3cc([C@@H](N)C(C)CC)nn3)CC2)n1` (stereo partly drawn), the activation is 15.3%.

Take `O=C1/C(=C/c2ccc3c(c2)OCO3)Oc2cc(OCC(=O)N3CC(O)C[C@H]3C(=O)O)ccc21` (stereo partly drawn): the activation is -7.81%.

`CCOc1ccc2[nH]c(C(=O)N/N=C/c3cccc(OC)c3OC)cc2c1`: the activation is -5.75%.

For the molecule `CCN1C(=NCCc2cccnc2)N[C@@H](c2ccccc2)C(C(=O)OC)=C1C`, the activation was -0.917%.

For `CN(C)CCN(C(=O)C1CCCCC1)c1nc2cc3c(cc2s1)OCO3`, the activation is 7.71%.

For the molecule `CC(C)c1cc(C(=O)N/N=C/C(Br)=C/c2ccccc2)n[nH]1`, the activation was -3.49%.

Consider `Fc1ccccc1N=C1Nc2cccc3cccc1c23`, for which the activation is 3.8%.

As for `CS(=O)(=O)N1CCN=C1SCc1ccc(F)cc1`, the activation is 1.39%.

For the molecule `N#Cc1c(N)nc2c3c(sc(=N)c2c1N)NC(=O)CC3c1ccccc1Cl` (stereo not drawn), the activation is 57.2% (active).

Regarding `O=C(N/C(=C\c1ccc([N+](=O)[O-])cc1)C(=O)N1CCCCC1)c1ccco1`, the activation is -1.72%.

In the case of `CCCOc1ccc(C(=O)C(CCC(CNCC)C(=O)c2ccc(OCCC)cc2)CNCC)cc1` (stereo not drawn), the activation was 18.7% (active).

For the molecule `Cc1cc(Nc2cc(N3CCN(C)CC3)nc(Sc3ccc(NC(=O)C4CC4)cc3)n2)n[nH]1`, the activation was 3.28%.

Regarding `O=C(O)C1CCN(S(=O)(=O)N2CCOCC2)CC1`, the activation is 1.05%.

Turning to `O=C(O)c1cccnc1NC1CCCC1`, the activation is 1.59%.

With `Cc1cc(NC(=O)CSc2nc3cc(Cl)ccc3c(=O)n2Cc2ccco2)no1`, the activation was 41.2% (active).

Turning to `COc1ccc(OC)c(S(=O)(=O)Nc2c(C)nn(C)c2C)c1`, the activation is 1.81%.

On to `Cc1nonc1NC(=O)CSc1nc2ccccc2cc1C#N`, for which the activation is 5.77%.

For `COC(=O)c1ccc(NC(=O)CSc2nc(N)c(NC(=O)c3ccc(Br)o3)c(=O)[nH]2)cc1`, the activation is 10.1%.

`CCC1=C(OC(=O)N(CC)CC)N2C(=O)OC(=NCCc3c[nH]c4ccccc34)[C@]2(C)[C@H]2C1=CC[C@H]1C(=O)N(CC)C(=O)[C@H]12`: the activation is -18.3%.

As to `Cc1nnc(NC(=O)c2ccc3nccnc3c2)s1`, the activation was 1.3%.

For `COc1ccc(C2C(C(=O)Nc3ccccc3OC)=C(C)Nc3nnnn32)c(OC)c1` (stereo not drawn), the activation is -2.93%.

On to `CCOc1ccc(OCC(=O)Nc2c3c(nn2C(C)(C)C)CS(=O)(=O)C3)cc1`, for which the activation was -1.81%.

In the case of `C=CCNC(=O)c1cc(-c2ccccc2O)on1`, the activation was -2.37%.

Regarding `NC(=O)c1cc(-c2cccnc2)nc2ccc(Br)cc12`, the activation is 0.097%.

In the case of `Cc1oc(CC(C)C)c(CN2CCCC2)c1C(=O)O`, the activation is 4.27%.
